From PubChem BioAssay
HCV inh: inhibitors of hepatitis C virus infection | Potency, µM (series often up to 41.8 µM), without a hit: at the highest dose activity change, negative = inhibition, actives largely listed as inhibitors | Huh7.5.1 HCVcc-Cre infection, luciferase reporter, 44 h | actives 3.4% (n = 340,000); further: potency means the concentration at half of the fitted maximal effect; on the % scale 0 is the no-effect control and ±100 the full control effect
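Luciferase read-out (15 sec integration) after a 15 min room-temperature substrate step quantifies HCVcc-Cre infection. Cells, 1,000 per well, had compound added 4 h post-plating, then virus at ~0.5 moi, and were cultured 44 h.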
Pf growth 96h: P. falciparum growth inhibition at 96 hour, primary screen for plastid delayed-death inhibitors | actives 6.9% (n = 320,000) | P. falciparum luciferase reporter growth, 96 h | Potency, µM (highest dose often 28.7 µM), without a hit: at the top dose activity change, negative = inhibition, hits mostly inhibitors; further: potency means the concentration at half of the fitted maximal effect; on the % scale 0 is the no-effect control and ±100 the full control effect
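P. falciparum expressing integrated firefly luciferase, in erythrocytes at 2% hematocrit, 0.05% parasitemia, incubated with compounds 96 h at 37 C, 5% CO2. Growth inhibition read as loss of luminescence; two-generation exposure targets delayed-death apicoplast inhibitors.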
Pf growth 48h: P. falciparum growth inhibition at 48 hours (one generation); actives 5.9% (n = 310,000); Potency, µM (top dose mostly 28.7 µM), without a hit: at the top dose activity change, negative = inhibition, hits mostly inhibitors; P. falciparum luciferase growth in erythrocytes, 48 h; AID 504832; further: potency means the concentration at half of the fitted maximal effect; on the % scale 0 is the no-effect control and ±100 the full control effect
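Growth was read as firefly luciferase luminescence after a 48 h, 37 C, 5% CO2 exposure of compounds to reporter-bearing P. falciparum cultures (0.1% parasitemia, 2% hematocrit final) in Albumax-supplemented RPMI 1640.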
HCMV antiviral: blocks human cytomegalovirus replication. actives 4.5% (n = 410,000). activity change, negative = inhibition, % at 57.5 µM. HFF cells, HCMV-luciferase reporter, 72 h; active compounds read low; in the data active means activity change below about -60%; inconclusive means no clear call, values can overlap the other calls; inactive means above about -39%; further: on the % scale 0 is the no-effect control and ±100 the full control effect
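Cell-based, HFFs, 1000 cells/well, 16 h 37C; cpds in DMSO + HCMV-luc, MOI 1 PFU/cell; 72 h 37C; OneGlo luminescence after 5 min RT; norm. to buffer vs Salinomycin 10uM.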
CHX counter: counter-screen for Shiga toxin inhibitors: cycloheximide protein synthesis inhibition; max response, %; actives 12% (n = 300,000); AID 2314; cell reporter, cycloheximide protein synthesis inhibition counterscreen; in the data active means max response mostly above about 13%, no sharp cut-off; inactive means mostly below about 14%; further: read at 38.3 µM for the half of the compounds with a filed dose; 0% is about no effect
Shiga inhibitor: blocks Shiga toxin action in Vero cells. actives 9.2% (n = 290,000). inhibition, % at 38.7 µM. Vero cells, Shiga toxin protein synthesis inhibition reporter; in the data active means inhibition mostly above about 28%, no sharp cut-off; inactive means mostly below about 43%; further: 0% is about no effect
* = called active by the depositor; i = inactive; ? = inconclusive; / = no result shown; ! = not confirmed by another sample; [ ] = dose if it differs, or a comment. Only some compounds are listed: those with a hit (about 21% of all), similar ones and a draw of the others. Unless noted, the call rests on the fitted dose curve; in most records, active means well fitted inhibition curve with a large enough effect; inconclusive means small, poorly fitted or top-dose-only effect, or another doubt; inactive means no such curve, though single readings can be large or run the other way.

SMILES	HCV inh	Pf growth 96h	Pf growth 48h	HCMV antiviral	CHX counter	Shiga inhibitor
Cc1ccc(-n2c(=O)c3c4c(sc3n(CC(=O)C(C)(C)C)c2=O)CCCCC4)cc1C	/	/	/	-11	/	/
CN(C)c1ccc(NC(=O)CN2CCc3ccccc3C2)cc1	0%	74%	66%	7	36*	92*
COc1ccc(-c2cc(C(=O)N3CCN(c4ccccc4)CC3)c3ccccc3n2)cc1	?	-17%	7%	70	27*	63*
CCCCC(=O)Nc1nn(CCC)c2nc3ccccc3cc12	?	?	12µM*	16	-3	-6
CCOC(=O)c1ccc(NC(=O)CC2C(=O)N(c3ccc(F)cc3)C(=O)N2CCC(C)C)cc1 (stereo not drawn)	3%	5.9µM*	/	13	13	21
Cc1cc(CNC(=O)[C@H]2C[C@@H]2[C@H](NP(=O)(c2ccccc2)c2ccccc2)c2ccccc2)nn1C	6%[8.37 µM]	?	13%	-91*	4	9
Cc1ccc(-c2cc(C(F)(F)F)n3ncc(C(=O)N4CCCc5ccccc54)c3n2)cc1	2%	-13%	?	-23	14	-2
COc1ccc(-c2c(NC(=O)c3ccco3)n(C)c3ccccc3c2=O)cc1	10%	/	20%	39	0	10
O=C(NC12CC3CC(CC(C3)C1)C2)c1ccco1	-9%	0%	?	21	0	-16
CCc1cc2c(cc3c(=O)n(CC(=O)N4CCN(C)CC4)ncn32)s1	5%	?	21%	-36	-6	-5
C#CCOCCOCCOCCNc1nc(N2CCN(C(=O)C([C@@H](C)CC)n3cc(C(N)Cc4ccc(O)cc4)nn3)CC2)nc(N2CCN(C(=O)[C@H](CCC(=O)O)n3cc(C(N)[C@H](C)CC)nn3)CC2)n1 (stereo partly drawn)	13%	?	13%	2	1	-18
CCOC(=O)C1CCN(CCC(=O)Nc2ccccc2OC)CC1	/	/	/	-2	/	/
Cc1cc(NC(=O)c2noc3c2CCc2ccccc2-3)no1	11%	-12%	37%	-11	-2	7
COCCCNC(=S)Nc1ccc(N2CCCCC2)cc1	-9%	40%	7%	26	13	84*
COc1ccccc1-c1nc2c(c(SCC(=O)Nc3ccc(C)c(C)c3)n1)Cc1c(CO)cnc(C)c1O2	/	/	/	-76*	/	/
COc1ccc2[nH]c3c(Cl)ncnc3c2c1	?	?	6%	8	1	-14
CC(SCc1cn2cc(Cl)ccc2n1)C(=O)O (stereo not drawn)	-4%	0%	41%	21	-3	-6
C/C=C/c1ccc(OCC(O)CN(C)Cc2ccc(SC)cc2)c(OC)c1 (stereo not drawn)	-21%	?	/	-102*	-3	9
COc1ccc(C(C#N)N2CCC(c3ccccc3)=N2)cc1 (stereo not drawn)	17%	34%	47%	-73*	21*	43*
COCCOc1cc(NC(=O)c2cccc(OC)c2)c(Cl)cc1Cl	?	?	12µM*	-18	6	33
CCc1nnc(NS(=O)(=O)c2ccc(N/C=C/C(=O)c3ccc(C)cc3)cc2)s1	38%	-11%	20%	45	39*	93*
CCOc1cc(N2CCOCC2)c(OCC)cc1NC(=O)Cc1cccc(OC)c1	-14%	?	?	-13	-4	-7
COc1cc(OC)cc(C(=O)N[C@H](C(=O)NCc2ccccc2)C(C)C)c1	?	-25%	-20%	-3	-1	-3
CCOC(=O)c1cc(-c2ccccc2)n(CC(=O)Nc2ccc(OC)c(OC)c2)c1C	-26%	?	-18%	-23	-2	19
COc1ccc(NC(=O)CSc2nc3c(c(=O)[nH]2)CN(Cc2ccccc2)CC3)cc1Cl	/	/	/	-3	/	/
SMILES	HCV inh	Pf growth 96h	Pf growth 48h	HCMV antiviral	CHX counter	Shiga inhibitor
Cc1ccc2oc(C(=O)N(C)Cc3ccc(C)o3)c(C)c2c1	-19%	?	14%	-10	27*	52*
OCc1nc2ccccc2n1CCCCOc1ccccc1	-15%	/	/	30	/	/
CCCCCN(CCCCC)C(=O)[C@H](CCC(=O)O)NC(=O)[C@H](Cc1ccc(OP(=O)(O)O)cc1)NC(C)=O	/	/	/	/	14	15
O=C(N/N=C/c1cccc(F)c1)c1cc(-c2ccco2)nc2ccccc12	?	141%	59%	20	71*	86*
COc1ccc(Br)cc1-c1nc(CCl)cs1	10µM*	20%	-8%	?	-3	-20
CC1=NN(C(N)=S)C(C)(C)C1	15%	-16%	35%	-5	-3	2
O=C(c1ccc2c(c1)N(Cc1ccc(F)cc1)C(=O)c1ccccc1S2=O)N1CCOCC1 (stereo not drawn)	/	/	/	3	/	/
COCCCn1c(SC(C)C(=O)Nc2c(C)n(C)n(-c3ccccc3)c2=O)n[nH]c1=O (stereo not drawn)	8%	0%	?	-15	/	/
COc1ccc2c(c1OC)CN1CCc3cc4c(cc3[C@@H]1[C@@H]2O)OCO4	-14%	9.3µM*	?	/	-3	-15
CCC(Oc1ccccc1)C(=O)Nc1nnc(S(=O)(=O)N2CCCC2)s1 (stereo not drawn)	17%	61%	-14%	-20	-4	-11
Cc1ccc2c(c1)C1CN(C)CCC1N2C(=O)c1ccco1 (stereo not drawn)	4%	/	32%	-12	7	-5
COc1ccc2c(c1OC)C(=O)O[C@H]2[C@@H]1c2cc3c(cc2CCN1C)OCO3	4%	15µM*!	-21%	?	/	/
Oc1ccc(-c2csc(-c3cccnc3)n2)cc1O	-17%	40%	117%	94	54*	61*
COC(=O)c1ccccc1NC(=O)CSc1nnc(-c2ccc(C)cc2)o1	-8%	?	272%	/	33*	55*
CCOC(=O)C1=C(C)NC(C)=C(C(=O)OCC)C1c1cn(-c2ccccc2)nc1-c1ccco1	8%	/	4.7µM*	-15	-1	-12
CCN(C(=O)c1cnc(NC(C)C)cc1C(F)(F)F)c1ccc(Cl)cc1	?	12µM*	?	-23	-1	-8
O=C(CSc1ccc(-c2ccco2)nn1)NCc1ccc(F)cc1	9%	-9%	-9%	-5	-1	-9
Cc1c(Cl)c(C(=O)NNC(=S)NCc2ccco2)nn1C	20%	44%	25%	10	1	11
CCOc1cc(C2Nc3ccccc3C(=O)N2c2ccccc2)c(Br)cc1OCC(=O)O (stereo not drawn)	32%	-29%	0%	12	-3	19
O=C(c1ccccc1[N+](=O)[O-])N1CCC[C@@H]1c1noc2ccccc12	/	/	/	-62*	/	/
Cc1cc(C)c(NC(=O)CCCN2CCCC2)c(C)c1	8%	-14%	2%	-67*	-2	-9
COc1ccc(Cl)cc1NC(=O)c1noc2c1CCCC2	-25%	194%	5%	-2	19*	51*
COc1ccc(C(=O)N/N=C2\CCc3ccccc32)cc1OC	-7%	-13%	-10%	50	30*	34
CS(=O)(=O)c1ccc2nc(NC(=O)Nc3cccc(Cl)c3)sc2c1	11µM*	?	?	-38	31*	107*
CNC(=S)N1N=C(c2ccc(Br)cc2)CC1c1ccc(N(C)C)cc1 (stereo not drawn)	-17%	?	?	?	-2	15
Cc1cc(C)c(C(=O)COC(=O)c2ccc([N+](=O)[O-])o2)cc1C	-9%	10%	5%	2	9	-2
Cc1cc(N)c(NC2=CC(=O)CC(C)(C)C2)cc1C	21%	10µM*	-4%	61	62*	91*
Cc1ccccc1CSc1nc(-c2cccc(F)c2)nc2c1Cc1c(CO)cnc(C)c1O2	/	/	/	12	/	/
Nc1nonc1-c1noc(CCCCCN2C(=O)c3ccccc3C2=O)n1	-3%	13µM*	40%	31	75*	148*
